Holding throughout (assay): NCI-60 one-dose screen, 48 h (100 = growth as untreated, 0 = no growth, -100 = all killed)
One experiment concerns SR leukemia. The following applies: 10 µM.
Another experiment deals with RPMI-8226 leukemia. The following applies: 10 µM.
A further experiment deals with OVCAR-8 ovarian. The following applies: 10 µM.
The subject of another experiment is OVCAR-5 ovarian. The following applies: 10 µM.
The next experiment has as its system OVCAR-4 ovarian. The note with it: 10 µM.
The subject of the next experiment is SK-OV-3 ovarian. The following applies: 10 µM.
In the next experiment the test system is IGROV1 ovarian. The following applies: 10 µM.
In another experiment the test system is OVCAR-3 ovarian. The note with it: 10 µM.
The subject of the next experiment is HS 578T breast. The note with it: 10 µM.
A further experiment has as its system NCI/ADR-RES ovarian. The note with it: 10 µM.
A further experiment concerns T-47D breast. The note with it: 10 µM.
A further experiment deals with BT-549 breast. The following applies: 10 µM.
The subject of a further experiment is MDA-MB-435 melanoma. The following applies: 10 µM.
For the next experiment, the system named is SW-620 colon. The following applies: 10 µM.
In another experiment the test system is MCF7 breast. The note with it: 10 µM unless noted.
The next experiment deals with HCT-116 colon. The note with it: 10 µM.
The next experiment deals with KM12 colon. The note with it: 10 µM.
For the next experiment, the system named is HCC-2998 colon. The note with it: 10 µM.

SMILES strings stand for the structures. This is part of a sample that, as a whole, favours compounds with a hit. Of some 83,000 tested, about 20% had one in any assay.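 Growth was measured after 48 h exposure to one concentration of compound in 96-well plates. Values under 10 count as active.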 Values without a mark were called inactive. The source made the active and inactive calls.

For `CCCCCCCCOC(=O)c1ccccn1`, the growth in the experiment on SR leukemia was 125%; in the experiment on RPMI-8226 leukemia it was 101%; in the experiment on OVCAR-8 ovarian, 103%; in the experiment with OVCAR-5 ovarian, 95%; in the experiment with OVCAR-4 ovarian, 104%; with SK-OV-3 ovarian, 95.2%. Also, the growth in the experiment on IGROV1 ovarian was 103%; in the experiment with OVCAR-3 ovarian it was 110%; in the experiment with HS 578T breast, 106%; with NCI/ADR-RES ovarian it was 98.8%; in the experiment with T-47D breast it was 96.4%; with BT-549 breast it was 94.5%. Moreover, the growth was 116% with MDA-MB-435 melanoma; 98.3% with SW-620 colon; 96.2% with MCF7 breast; 94.2% in the experiment with HCT-116 colon; 103% in the experiment on KM12 colon.
For `C[N+](C)(C)C(=O)c1ccccc1`, the growth was 102% in the experiment with SR leukemia; 111% in the experiment with RPMI-8226 leukemia; 113% in the experiment on OVCAR-8 ovarian; 98.7% with OVCAR-5 ovarian; 115% in the experiment on OVCAR-4 ovarian; 104% in the experiment on SK-OV-3 ovarian. Further, the growth is 115% in the experiment on IGROV1 ovarian; 113% with OVCAR-3 ovarian; 118% in the experiment with HS 578T breast; 113% in the experiment with NCI/ADR-RES ovarian; 90.4% with T-47D breast; 101% in the experiment on BT-549 breast. In addition, the growth with MDA-MB-435 melanoma is 114%; in the experiment on SW-620 colon, 107%; with MCF7 breast it was 96.2%; in the experiment on HCT-116 colon it was 97.9%; with KM12 colon it was 112%.
Take `O=[N+]([O-])c1cccc(N=Nc2ccc(O)cc2O)c1`: the growth was 43.1% with SR leukemia; 29.6% in the experiment with RPMI-8226 leukemia; 74.3% in the experiment with OVCAR-8 ovarian; 143% in the experiment with OVCAR-5 ovarian; 62.3% with OVCAR-4 ovarian; 101% in the experiment on SK-OV-3 ovarian. In addition, the growth is 83.6% in the experiment with IGROV1 ovarian; 62.4% with OVCAR-3 ovarian; 72.7% in the experiment with HS 578T breast; 88.8% in the experiment on NCI/ADR-RES ovarian; 54% with T-47D breast; 49.8% in the experiment with BT-549 breast. Besides, the growth with MDA-MB-435 melanoma was 87.3%; in the experiment with SW-620 colon, 55.7%; in the experiment on MCF7 breast, 84.3%; with HCT-116 colon it was 14.3%; in the experiment with KM12 colon it was 90.9%.
For the compound `CC1NC(=O)NC1CCCCCC(=O)O` (centres undefined), the growth with SR leukemia was 118%; in the experiment on RPMI-8226 leukemia, 84%; in the experiment with OVCAR-8 ovarian, 94.8%; in the experiment on OVCAR-5 ovarian, 97.6%; with OVCAR-4 ovarian, 112%; in the experiment on SK-OV-3 ovarian it was 109%. The growth in the experiment on IGROV1 ovarian is 125%; with OVCAR-3 ovarian it was 108%; with HS 578T breast it was 106%; in the experiment with NCI/ADR-RES ovarian, 113%; in the experiment with T-47D breast, 101%; in the experiment with BT-549 breast it was 105%. Besides, the growth in the experiment with MDA-MB-435 melanoma is 117%; in the experiment with SW-620 colon, 105%; in the experiment with MCF7 breast, 99.8%; in the experiment on HCT-116 colon it was 105%; with KM12 colon, 98.7%.
On to `COc1ccc(C(O)c2ccccc2)cc1` (centres undefined), for which the growth with SR leukemia is 102%; in the experiment with RPMI-8226 leukemia, 108%; in the experiment with OVCAR-8 ovarian, 97.3%; with OVCAR-5 ovarian it was 102%; with OVCAR-4 ovarian it was 92.6%; in the experiment on SK-OV-3 ovarian, 99.2%. The growth in the experiment on IGROV1 ovarian is 99.3%; with OVCAR-3 ovarian, 107%; with HS 578T breast, 108%; in the experiment with NCI/ADR-RES ovarian, 105%; in the experiment on T-47D breast, 87.3%; in the experiment on BT-549 breast it was 121%. Also, the growth with MDA-MB-435 melanoma is 102%; with SW-620 colon, 90.3%; with MCF7 breast it was 97.5%; with HCT-116 colon, 110%; in the experiment with KM12 colon, 93.7%.
Consider `O=S(=O)(O)c1ccc(O)c2ccccc12`, for which the growth is 84.6% with SR leukemia; 94.5% in the experiment on RPMI-8226 leukemia; 113% with OVCAR-8 ovarian; 98.7% in the experiment with OVCAR-5 ovarian; 98.3% with OVCAR-4 ovarian; 94.1% in the experiment with SK-OV-3 ovarian. In addition, the growth is 86.1% with IGROV1 ovarian; 108% in the experiment on OVCAR-3 ovarian; 102% in the experiment with HS 578T breast; 98% in the experiment on NCI/ADR-RES ovarian; 99.4% in the experiment on T-47D breast; 91.6% in the experiment with BT-549 breast. In addition, the growth in the experiment with MDA-MB-435 melanoma was 113%; with SW-620 colon it was 97.3%; with MCF7 breast, 94.3%; in the experiment on HCT-116 colon, 98.4%; with HCC-2998 colon, 114%; with KM12 colon, 102%.
Consider `S=c1nn[nH]c2ccccc12`, for which the growth with SR leukemia was 92.2%; in the experiment with RPMI-8226 leukemia it was 117%; in the experiment with OVCAR-8 ovarian, 103%; with OVCAR-5 ovarian, 105%; with OVCAR-4 ovarian, 114%; with SK-OV-3 ovarian, 99.8%. For the same compound, the growth in the experiment on IGROV1 ovarian is 97.7%; in the experiment on OVCAR-3 ovarian, 111%; in the experiment with HS 578T breast, 109%; with NCI/ADR-RES ovarian, 105%; in the experiment with T-47D breast it was 109%; in the experiment with BT-549 breast, 106%. The growth in the experiment with MDA-MB-435 melanoma is 120%; in the experiment with SW-620 colon, 113%; in the experiment on MCF7 breast it was 99.2%; with HCT-116 colon, 103%; with KM12 colon, 101%.
Turning to `CCN=c1cc2sc3cc(NCC)c(C)cc3nc-2cc1C`, the growth with SR leukemia is 13.4%; in the experiment on RPMI-8226 leukemia, 2.43% (active); with OVCAR-8 ovarian, -16.3% (active); with OVCAR-5 ovarian, 27.5%; with OVCAR-4 ovarian it was 17.2%; in the experiment on SK-OV-3 ovarian it was 16.1%. Also, the growth with IGROV1 ovarian is 15.2%; in the experiment on OVCAR-3 ovarian, -33.8% (active); in the experiment on HS 578T breast, 50.8%; in the experiment on NCI/ADR-RES ovarian it was 19.9%; in the experiment on T-47D breast it was -1.96% (active); in the experiment on BT-549 breast it was 36.4%. For the same compound, the growth in the experiment on MDA-MB-435 melanoma was -35.1% (active); with SW-620 colon, 0.622% (active); with MCF7 breast it was -11.5% (active); in the experiment on HCT-116 colon, 7.17% (active); with HCC-2998 colon, 30.7%; in the experiment with KM12 colon, -1.68% (active).
For the compound `O=[N+]([O-])c1ccc(-c2ncc(-c3ccc(Br)cc3)o2)cc1`, the growth in the experiment with SR leukemia was 124%; in the experiment with RPMI-8226 leukemia, 78.8%; in the experiment on OVCAR-8 ovarian, 109%; with OVCAR-5 ovarian it was 105%; with OVCAR-4 ovarian, 97.3%; with SK-OV-3 ovarian, 112%. The growth in the experiment with IGROV1 ovarian is 100%; in the experiment on OVCAR-3 ovarian it was 129%; in the experiment on HS 578T breast, 129%; in the experiment on NCI/ADR-RES ovarian it was 104%; in the experiment on T-47D breast it was 94.7%; in the experiment with BT-549 breast it was 113%. Further, the growth with MDA-MB-435 melanoma was 108%; with SW-620 colon, 93.5%; in the experiment with MCF7 breast it was 87.4%; with HCT-116 colon it was 91.4%; in the experiment with HCC-2998 colon it was 88.2%; with KM12 colon, 119%.
As for `CC1CC(O)C2C3(C)CCCC2(COC3=O)C12CCC1(CCOC1=O)O2` (centres undefined), the growth was 114% in the experiment with SR leukemia; 117% in the experiment with RPMI-8226 leukemia; 127% in the experiment on OVCAR-8 ovarian; 104% in the experiment on OVCAR-5 ovarian; 103% with OVCAR-4 ovarian; 105% in the experiment with SK-OV-3 ovarian. Besides, the growth was 113% in the experiment on IGROV1 ovarian; 110% in the experiment on OVCAR-3 ovarian; 99% in the experiment with HS 578T breast; 111% with NCI/ADR-RES ovarian; 102% in the experiment on T-47D breast; 96.1% in the experiment on BT-549 breast. Besides, the growth was 101% with MDA-MB-435 melanoma; 102% in the experiment with SW-620 colon; 103% in the experiment on MCF7 breast; 97.4% with HCT-116 colon; 122% with HCC-2998 colon; 107% in the experiment with KM12 colon.

The record behind these values is PubChem BioAssay (NCI).
